We go through 17 compounds from PubChem BioAssay AID504773 (Broad Institute, 2011).

The structures appear in SMILES notation. Entries with a potency or affinity are not part of this list. The source made the active and inactive calls.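 The calls were made as follows: active = polarization signal falls with dose and the fitted half-maximal concentration is at or below ten times the sample's top valid dose; inconclusive = flat curve at 30 to 70% inhibition, or poor fit; inactive = signal rises, flat within 30%, or potency beyond limit.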

The target in the test is Golgi-associated PDZ and coiled-coil motif-containing protein (Homo sapiens) (UniProt Q9HD26). Briefly: potency against CAL PDZ-peptide interaction – biochemical, fluorescence polarization, Cerulean-tagged CAL PDZ, cherry-picks, dose response (AID 504773). The settings on record: CAL PDZ-peptide binding, 1 h; series mostly up to 50 µM. On the technique in general: Fluorescence polarisation rises when a labelled molecule tumbles more slowly, as on binding a larger partner.
`CSc1cccc(NC(=O)N2CCCC(CNS(=O)(=O)Cc3ccccc3)C2)c1` (configuration not stated): the outcome was inactive. As for `Cc1cc(NC(=O)Cc2ccc(Br)cc2)no1`, the entry is “inactive”; as for `O=C(NNS(=O)(=O)c1ccc(Cl)cc1)c1cccs1`, “inactive”.

On to `Oc1ccc(C=Nc2cccc3ccccc23)c(O)c1`, for which the compound was called inactive. Under `O=C(CCC(=O)N1CCN(c2ccccc2F)CC1)N1CCN(c2ccccc2)CC1` stands “inactive”.

Take `O=C(Oc1c(CN2CCOCC2)cc(Cl)c2cccnc12)c1ccc(F)cc1`: the compound was called inactive. As for `CC(C)c1ccc(CNC(=O)C(=O)NCCCn2ccnc2)cc1`, the entry is “inactive”; as for `CC1CCC(NC(=O)C2CCN(c3cnccn3)CC2)CC1` (configuration not stated), “inactive”; as for `Cc1ccc2nc(CSc3nnc(-c4ccncc4)n3C)cc(=O)n2c1`, “inactive”.

With `O=C(COC(=O)c1cccc(O)c1)NC(=O)Cc1ccccc1`, the outcome was inactive. Consider `CCC(C)NC(=O)C1CCCN(C(=O)Nc2ccc(F)cc2)C1` (configuration not stated), for which the compound was called inactive. Under `C/C(=N\NC(=O)C(O)c1ccccc1)c1ccc(Cl)s1` (configuration not stated) stands “inactive”; under `O=C(c1ccccc1)C(CCc1ccccn1)CCc1ccccn1`, “inactive”. As for `O=C(NCc1ccccn1)c1ccc(NS(=O)(=O)c2ccccc2)cc1`, the entry is “inactive”. With `O=C(NCc1cccs1)c1cccn2c(=O)c3sccc3nc12`, the result was inactive. As for `CCOC(=O)CCC(=O)Nc1ccc(S(=O)(=O)N2CCC(C)CC2)cc1`, the compound was classed as inactive. Under `O=C(CSc1nc2c(sc3ccccc32)c(=O)n1Cc1ccccc1)NCC1CCCO1` (configuration not stated) stands “inactive”.
